# Laboratory results taken from the supplement of paper PMC6555819.
# How the values were obtained:
# Assay in all cases: PBM binding z-score (relative to random genomic background probes); higher = stronger binding; sequences stand for … in GC…GCGATTGACAGCGTAGAATGAAGG
# [1] = tested on: PPARg:RXRa DBDmut IVT, anti-RXR (DBD mutation: RXRa K156A/R161A, NR concentration 270 nM, RXRa partner concentration 90 nM)
# Procedure, shortened: (§1)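 Each nuclear receptor dimer, without ligand, was incubated for 1 h on custom Agilent 4×180K protein-binding microarrays. Binding was detected with antibodies against each partner (one per run), and scanned fluorescence was regression-normalized. The binding z-scores are referenced to random human genomic background probes.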
# [2] = tested on: PPARg:RXRa IVT, anti-PPARg (NR concentration 270 nM, RXRa partner concentration 90 nM)
# Procedure, shortened: as §1
# [3] = tested on: PPARg DBDmut:RXRa IVT, anti-PPARg (DBD mutation: PPARg1 K132A/R137A, NR concentration 270 nM, RXRa partner concentration 90 nM)
# Procedure, shortened: as §1
# [4] = tested on: PPARg DBDmut IVT, anti-PPARg (DBD mutation: PPARg1 K132A/R137A, NR concentration 270 nM)
# Procedure, shortened: as §1
# [5] = tested on: PPARg homodimer (NR concentration 180 nM)
# Procedure, shortened: as §1
# [6] = tested on: PXR:RXRa (NR concentration 270 nM, RXRa partner concentration 90 nM)
# Procedure, shortened: as §1
# [7] = tested on: PXR homodimer (NR concentration 270 nM)
# Procedure, shortened: as §1
# [8] = tested on: RARa:RXR (NR concentration 270 nM, RXRa partner concentration 90 nM)
# Procedure, shortened: as §1
# [9] = tested on: RARa homodimer (NR concentration 270 nM)
# Procedure, shortened: as §1
# [10] = tested on: RARb:RXRa (NR concentration 270 nM, RXRa partner concentration 90 nM)
# Procedure, shortened: as §1
# [11] = tested on: RARb homodimer (NR concentration 270 nM)
# Procedure, shortened: as §1
# [12] = tested on: RARg:RXRa (NR concentration 270 nM, RXRa partner concentration 90 nM)
# Procedure, shortened: as §1
# [13] = tested on: RARg homodimer (NR concentration 270 nM)
# Procedure, shortened: as §1
# [14] = tested on: RXRa DBDmut IVT, anti-RXR (DBD mutation: RXRa K156A/R161A, NR concentration 90 nM)
# Procedure, shortened: as §1
# [15] = tested on: RXRa homodimer (NR concentration 180 nM)
# Procedure, shortened: as §1
# [16] = tested on: THRa:RXRa (NR concentration 90 nM, RXRa partner concentration 90 nM)
# Procedure, shortened: as §1
# [17] = tested on: THRa homodimer (NR concentration 90 nM)
# Procedure, shortened: as §1
# [18] = tested on: VDR homodimer (NR concentration 270 nM)
# Procedure, shortened: as §1
Sequence,PBM binding z-score [1],PBM binding z-score [2],PBM binding z-score [3],PBM binding z-score [4],PBM binding z-score [5],PBM binding z-score [6],PBM binding z-score [7],PBM binding z-score [8],PBM binding z-score [9],PBM binding z-score [10],PBM binding z-score [11],PBM binding z-score [12],PBM binding z-score [13],PBM binding z-score [14],PBM binding z-score [15],PBM binding z-score [16],PBM binding z-score [17],PBM binding z-score [18]
TCATATAGGTAAATGTTAGGTGAAAGTCCGATCT,4.12,2.63,1.47,1.82,1.66,0.918,0.8,1.63,1.9,0.728,0.881,0.623,0.326,2.12,1.09,2.51,1.58,0.982
CATTACGGGTCACTCCAGGTTATAGCATCGGAGT,3.99,4.96,1.72,1.65,2.09,5.11,0.705,3.78,0.9,3.97,3.31,4.59,4.57,1.53,4.65,5.06,0.963,1.83
CCTTACGGGTCACGAGGTTATTGCACGACGAGCG,4.41,5.61,1.02,0.757,3.66,4.88,0.56,6.61,1.28,4.57,4.19,6.12,5.46,1.83,7.15,3.67,1.4,2.55
TCTCGGAGGACACGAAAGGTCACAGCTCGACATC,2.07,2.97,0.919,0.445,3.93,5.57,1.09,6,2.7,4.78,4.92,6.11,6.17,1.44,6.3,4.29,2.38,2.48
CAAACTAGGTCAAGCGGTCAAAGTCCGCTTCCCG,8.54,8.61,4.37,1.14,3.03,2.21,0.102,3.33,0.747,4.62,4.55,5.64,6.19,1.57,4.04,3.23,0.992,1.5
TCATTTAGGTAAAGGTGAAAGTCGAACGATATGA,3.05,3.75,1.29,2.17,1.2,1.35,0.193,1.92,1.42,2.05,1.52,1.74,1.44,0.874,2.07,2.01,0.0517,0.0443
GGTACAGGGTCAGCTAGAGGCCAGAGTATGGAAA,0.482,2.29,0.521,-0.216,2.93,3.37,0.15,4.88,0.0993,4.22,3.27,6.72,4.84,1.01,4.27,3.07,0.717,1.14
ACATGTAGGTTACATCCGGGTCATTCAGGCTATG,6.27,6.09,4.52,4.01,3.27,3.95,2.86,3.98,0.622,2.43,3.01,3.84,2.29,1.4,3,3.83,2.85,3.73
AGAAGGAGGTTACCAAAGATCAGGGAAACGCTTG,2.51,2.63,0.699,0.604,0.719,1.25,0.551,1.46,0.412,1.89,1.11,1.66,1.54,-0.25,2.27,1.73,0.244,0.128
TCGAGTAGGTTAGGGGAATTCAGAATGGCGTCGA,2.13,1.78,0.128,-0.466,0.866,-0.0984,0.0558,-0.0883,0.338,0.249,0.239,-0.23,-0.153,0.0691,-0.0464,0.0502,-0.191,-0.0168
CCTGCTAGGTCAATGGACAGCTAAAGCAGCTCGC,3.92,3.11,-0.347,-0.89,0.928,0.497,-0.327,1.2,-0.377,3.75,2.51,3.34,4.17,1.5,1.8,1.95,0.0455,0.153
TATATTAGTTGAAGGGCAACCGACGAGTCCGTTT,0.182,0.973,1.48,1.13,1.26,0.629,0.738,0.321,1.47,1.68,1.37,0.983,1.22,0.547,0.884,0.415,-0.0239,1.91
CTCTAAAGGTCGGTTGAGGTGAGTATACGGATAA,0.506,1.04,0.0568,0.0389,1.04,3.48,0.187,2.31,-0.146,3.31,2.4,3.06,3.15,1.52,2.44,5.16,1.17,0.546
GCGACTGGGGCTAAGCAGGTTACCATAAGGTTGG,0.815,0.343,-0.64,-1.34,-0.237,-0.0501,-0.222,0.266,-0.85,0.544,0.946,0.126,0.179,-0.481,-0.00806,1.12,0.145,-0.2
ACTAGCAGGCCAAGTTAGGGTCACTCAAACAAAG,0.489,1.32,0.153,-0.603,1.07,3,0.292,3.73,-0.482,2.86,3.53,4.02,2.89,-0.159,3.35,4.14,2.34,1.18
